In assay [1] the target is Solute carrier family 12 member 5 (Homo sapiens) (UniProt Q9H2X9). Nature of the assay: retest of KCC2 transport modulators without sodium – cell-based, HEK293 KCC2, thallium flux, secondary assay, confirmation (AID 1713;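 active = thallium flux slope above the same plate's solvent-only control mean plus 3 SD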). The settings on record: FluoZin2 fluorescence, at 10 µM, stronger effect = higher value.
The nature of assay [2]: PubChem AID 1714.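 Note: raw slope of fluorescence over initial fluorescence between 10 and 20 s after thallium.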 The settings on record: HEK293-KCC2 + bumetanide/ouabain, thallium flux FluoZin2; at 10 µM; stronger effect = higher value.
The target in assay [3] is Solute carrier family 12 member 5 (Homo sapiens) (UniProt Q9H2X9). Nature of the assay: retest of KCC2 transport modulation, ouabain-free – cell-based, HEK293 KCC2, thallium flux, FluoZin2, secondary assay 2, confirmation (AID 1715).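 Note: raw slope with 0.1% DMSO as baseline and bumetanide as block control.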 Conditions: HEK293-KCC2, thallium flux FluoZin2 fluorescence; at 10 µM; actives lie on both sides; F/F0 rise rate, 10–20 s post-thallium.
Assay [4] can be described thus: compound effects on native HEK Tl+ uptake – HEK cells, counterscreen 1, counter-screen for KCC2 modulator project, confirmation (AID 1716;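 active = thallium flux rate significantly above the same plate's solvent-only control wells, beyond their mean plus 3 SD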). Conditions: HEK293 parental cells, thallium flux FluoZin2, ouabain; at 10 µM; baseline-ratio fluorescence slope, 10–20 s after thallium. In general terms: The purpose of a counterscreen is to sort out artefacts and off-target activity.

The target in assay [5] is Solute carrier family 12 member 5 (Homo sapiens) (UniProt Q9H2X9). Nature of the assay: modulation of KCC2 thallium flux in HEK cells – cell-based, ouabain, retest, confirmation (AID 1717;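 active = thallium flux slope beyond 3 SD from same-plate DMSO control mean in most replicates, usually higher, sometimes lower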;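 note: slope of initial-normalized fluorescence between seconds 10 and 20 after thallium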). Conditions: HEK293-KCC2, thallium flux FluoZin2 fluorescence, at 10 µM, bidirectional: low = inhibitor, high = activator.
Assay [6] is described as follows: native HEK Tl+ uptake effects, second counter-screen – HEK cells, counterscreen 2, counter-screen for KCC2 modulator project, confirmation (AID 1718;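 active = thallium flux slope above the same plate's solvent-control mean plus 3 SD in both duplicate wells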;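 note: run without ouabain in cells lacking the KCC2 cotransporter; slope of fluorescence scaled to its starting value between 10 and 20 s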). The settings on record: HEK293 parental, thallium flux FluoZin-2 fluorescence slope; at 10 µM.
The nature of assay [7]: inhibitors of TNFa-induced NFkB p65 translocation, primary screen, imaging, HUVEC, MLSMR starter and 10KST1 sets (AID 438;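 active = inhibition above 20% together with a positive visual image hit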;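 note: compound added about 3h40 before a 20 min TNFalpha stimulation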;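 for inhibition: signal is the nuclear over cytoplasmic p65 intensity ratio per well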). Conditions: HUVEC TNFa-induced p65 nuclear translocation; cell count: measured here: nuclei count (cytotoxicity indicator), at 2.08 µM; inhibition: at 2 µM, stronger effect = higher value, 0% TNFa-plus-vehicle, 100% no-TNFa wells.
The nature of assay [8]: reduction of polyQ htt aggregates in cells – imaging, exon1htt(103Q)mCFP cells, high-content imaging, primary screen (AID 483;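 active = visual image review flags a hit and inhibition of aggregation exceeds 20%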;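 note: compound exposure lasted 3 days before fixation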;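 for nuclei count: percent of the per-plate median nuclei count of sample wells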). The settings on record: exon1htt(103Q)mCFP cell line, aggregate imaging, at 2 µM; inhibition of aggregation: stronger effect = higher value; nuclei count: measured here: cell count, toxicity.
Assay [9] in a line: endothelial E-selectin expression blockers – imaging, HUVEC, immunofluorescence, MLSMR starter and 10KST1 sets, primary screen (AID 487;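 active = visually confirmed hit in the image check and inhibition above 20%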;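 for inhibition: signal is fraction of cell area covered by stained E-selectin grains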;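 for nuclei count: 100% = median nuclei count of all wells on the same plate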). Conditions: HUVEC TNFalpha-induced E-selectin immunofluorescence imaging, at 2 µM; inhibition: stronger effect = higher value; nuclei count: measured here: cell number, toxicity.
A short description of assay [10]: Primary imaging screen for DUSP6 inhibitors that restore phospho-Erk in transfected HeLa cells, chemical complementation (AID 609;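 active = compounds giving at least 50% inhibition in the cell-based MKP-3 phosphatase rescue imaging test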;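 for inhibition: phospho-Erk level distribution per well compared with pooled transfected vehicle control wells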). The settings on record: HeLa MKP-3 transfected, phospho-Erk imaging KS statistic, at 10 µM, cells stimulated with TPA for 15 min.
Assay [11] concerns the target Dual specificity protein phosphatase 6 (Homo sapiens) (UniProt Q16828). The assay is described as above. Conditions: HeLa MKP-3 transfected, phospho-Erk imaging KS statistic; at 10 µM; stronger effect = higher value; cells stimulated with TPA for 15 min.
The target of assay [12] is Voltage-gated potassium channel subunit beta-2 (Rattus norvegicus) (UniProt P62483). Nature of the assay: inhibitors of rat Kvbeta2 reductase activity – biochemical, NADPH fluorescence, primary screen (AID 622;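 active = fluorescence slope higher than the sample average by over 3 SD, cut at about -0.22 in these data, passing the limit was not always enough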;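 note: slope of raw intensity against log time taken from 70 to 1610 s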). The settings on record: recombinant KvBeta, 4-cyanobenzaldehyde reduction, at 10 µM, stronger effect = higher value.
Sequence of Voltage-gated potassium channel subunit beta-2 (Rattus norvegicus) (P62483 whole entry, looked up): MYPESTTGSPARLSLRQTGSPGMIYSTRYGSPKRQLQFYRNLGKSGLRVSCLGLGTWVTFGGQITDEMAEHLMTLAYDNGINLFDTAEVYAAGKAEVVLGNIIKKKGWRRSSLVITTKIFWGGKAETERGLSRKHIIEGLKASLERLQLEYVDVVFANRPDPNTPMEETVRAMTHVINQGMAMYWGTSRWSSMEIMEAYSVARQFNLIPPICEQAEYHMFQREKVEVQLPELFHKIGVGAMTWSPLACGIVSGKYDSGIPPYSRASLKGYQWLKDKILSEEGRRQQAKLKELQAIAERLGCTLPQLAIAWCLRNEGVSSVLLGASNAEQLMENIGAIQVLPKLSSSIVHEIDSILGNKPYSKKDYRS
For assay [13] the target is unchanged. Nature of the assay: enhancers of rat Kvbeta2 NADPH turnover – biochemical, NADPH fluorescence, primary screen (AID 623;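 active = NADPH fluorescence slope more negative than the mean of all samples by about 3 SD, 99.7% confidence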;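 note: fluorescence intensity change per second fitted from 20 to 320 s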). Conditions: Recombinant KvBeta, NADPH fluorescence decrease slope, 10 min; at 10 µM; stronger effect = lower value.
In assay [14] the target is Muscarinic acetylcholine receptor M4 (Homo sapiens) (UniProt P08173). Nature of the assay: M4-linked GIRK flux change, two-sided – cell-based, HEK293 M4/GIRK, thallium flux, BTC-AM, M4 allosteric agonist project, primary screen (AID 625;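 active = fluorescence slope after compound addition differing from the mean of all tested samples at 99.7% confidence, mostly higher but some lower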;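 note: thallium influx through GIRK channels coupled to M4 in HEK293 cells with BTC-AM dye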). Conditions: at 10 µM, actives lie on both sides.
Sequence of Muscarinic acetylcholine receptor M4 (Homo sapiens) (P08173 whole entry, looked up): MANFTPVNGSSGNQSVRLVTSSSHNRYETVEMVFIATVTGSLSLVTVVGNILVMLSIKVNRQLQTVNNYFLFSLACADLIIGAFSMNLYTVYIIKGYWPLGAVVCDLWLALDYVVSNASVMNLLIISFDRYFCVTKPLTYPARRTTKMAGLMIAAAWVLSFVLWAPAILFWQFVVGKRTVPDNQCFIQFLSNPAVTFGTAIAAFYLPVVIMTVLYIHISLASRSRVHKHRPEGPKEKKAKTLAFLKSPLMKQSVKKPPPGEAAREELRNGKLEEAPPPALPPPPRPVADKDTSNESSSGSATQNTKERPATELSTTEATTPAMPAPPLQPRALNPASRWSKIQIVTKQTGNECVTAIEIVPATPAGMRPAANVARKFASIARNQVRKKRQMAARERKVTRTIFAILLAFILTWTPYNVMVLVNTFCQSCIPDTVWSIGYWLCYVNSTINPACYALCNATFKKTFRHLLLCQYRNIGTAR
Assay [15] can be described thus: inhibitors of larval lipid processing in zebrafish, primary screen, whole organism, PED6 fluorescence, gall bladder and intestine (AID 686;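 active = a full or partial loss of lipid-probe fluorescence in the fish gall bladder, intestine or both, judged by eye; inactive = no fluorescence loss, or compound toxic to the fish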;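 note: larvae 5 to 7 days old with five fish per well; signal comes from phospholipase A2 cleavage of quenched PED6 carried via bile; overnight exposure to compound and PED6 before scoring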). The settings on record: Zebrafish larvae PED6 lipid processing, fluorescence scoring; screened at 20 µM (by protocol).
Assay [16] can be described thus: loss of swimming-algae plug formation – whole organism, Chlamydomonas reinhardtii, WT vs cilia-less mutant, absorbance, 96-well, primary screen (AID 463189;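 active = inhibition at or above 50% relative to wild type and mutant plate controls; inactive = inhibition below 50%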;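 note: 0% = wild type cc124 cells in DMSO and 100% = ciliumless bld1 mutant cells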). Conditions: Chlamydomonas reinhardtii gravitaxis, OD600 absorbance, 2 days; at 10 µM; stronger effect = higher value.
Assay [17] in a line: blockers of RIG-like receptor reporter activation – cell-based, Sendai virus stimulus, luciferase, 10K MLSCN set, TLR/RLR signaling modifier project, primary screen (AID 602276;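 active = inhibition at or above 50% at 10 µM; inactive = inhibition below 50%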;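 note: firefly luciferase from ISG56 promoter only with Renilla not read in this screen; 0% = Sendai virus plus DMSO and 100% = medium plus DMSO without virus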). Conditions: HEK293 RL24 IRF3 luciferase reporter, at 10 µM, stronger effect = higher value.
Assay [18] can be described thus: TLR3 IRF3 reporter activation blockers – cell-based, poly I:C stimulus, luciferase, 10K MLSCN set, primary screen (AID 602277;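 active = inhibition of the reporter signal at or above 50%; inactive = inhibition below 50%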). The settings on record: HEK293-TLR3 RL24 IRF3 luciferase reporter, at 10 µM, stronger effect = higher value. (In general: A reporter such as luciferase makes a cellular process visible.)

The list shows a part of the results. Inconclusive results are not listed. Active and inactive are the calls of the source.

Sequence of Solute carrier family 12 member 5 (Homo sapiens) (Q9H2X9 whole entry, looked up): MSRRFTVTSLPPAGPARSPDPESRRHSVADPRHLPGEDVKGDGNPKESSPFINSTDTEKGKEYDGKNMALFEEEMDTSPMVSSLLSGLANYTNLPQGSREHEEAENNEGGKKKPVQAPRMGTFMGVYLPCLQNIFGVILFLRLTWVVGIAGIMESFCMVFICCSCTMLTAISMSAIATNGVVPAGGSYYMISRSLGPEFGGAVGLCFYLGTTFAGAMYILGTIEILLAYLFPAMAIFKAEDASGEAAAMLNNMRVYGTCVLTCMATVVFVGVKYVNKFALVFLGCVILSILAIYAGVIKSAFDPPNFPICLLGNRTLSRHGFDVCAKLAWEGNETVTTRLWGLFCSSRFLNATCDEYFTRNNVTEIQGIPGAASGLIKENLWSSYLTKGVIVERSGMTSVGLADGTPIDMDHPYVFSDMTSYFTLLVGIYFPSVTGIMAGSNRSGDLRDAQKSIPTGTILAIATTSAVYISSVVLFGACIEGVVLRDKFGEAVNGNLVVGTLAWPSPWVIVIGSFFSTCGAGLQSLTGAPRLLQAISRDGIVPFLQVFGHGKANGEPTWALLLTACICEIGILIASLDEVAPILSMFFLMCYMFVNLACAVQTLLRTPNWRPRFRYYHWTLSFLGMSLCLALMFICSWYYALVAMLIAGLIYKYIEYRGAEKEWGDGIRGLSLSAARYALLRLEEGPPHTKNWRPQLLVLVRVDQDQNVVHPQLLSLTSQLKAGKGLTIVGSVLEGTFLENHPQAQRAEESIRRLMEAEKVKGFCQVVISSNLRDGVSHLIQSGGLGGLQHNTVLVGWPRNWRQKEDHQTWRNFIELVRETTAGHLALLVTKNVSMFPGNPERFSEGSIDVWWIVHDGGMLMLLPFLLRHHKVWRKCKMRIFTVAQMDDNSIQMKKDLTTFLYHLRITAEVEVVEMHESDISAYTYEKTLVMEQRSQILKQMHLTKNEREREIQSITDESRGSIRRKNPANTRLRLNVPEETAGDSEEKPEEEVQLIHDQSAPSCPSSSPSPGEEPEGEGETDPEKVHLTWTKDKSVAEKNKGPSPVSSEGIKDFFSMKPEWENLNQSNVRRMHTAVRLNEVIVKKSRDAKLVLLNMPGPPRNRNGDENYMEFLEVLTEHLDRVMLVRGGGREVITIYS
Sequence of Dual specificity protein phosphatase 6 (Homo sapiens) (Q16828 whole entry, looked up): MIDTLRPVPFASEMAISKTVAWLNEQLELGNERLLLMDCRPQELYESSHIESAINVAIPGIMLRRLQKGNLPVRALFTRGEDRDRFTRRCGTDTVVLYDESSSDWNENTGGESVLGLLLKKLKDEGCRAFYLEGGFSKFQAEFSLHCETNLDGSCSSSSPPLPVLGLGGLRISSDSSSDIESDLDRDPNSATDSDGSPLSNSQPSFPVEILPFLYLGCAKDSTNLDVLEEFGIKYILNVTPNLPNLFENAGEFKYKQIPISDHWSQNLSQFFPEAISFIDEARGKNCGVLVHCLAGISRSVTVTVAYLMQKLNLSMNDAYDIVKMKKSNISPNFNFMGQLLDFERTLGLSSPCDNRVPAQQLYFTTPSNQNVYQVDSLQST

Turning to `Cc1nc(SCc2ccc(F)cc2)c([N+](=O)[O-])[nH]1`, the normalised thallium flux (F/F0 slope) in assay [1] was 0.00918 (inactive). Moreover, the figures for the normalized thallium flux in [2] and in assay [3] were 0.00631 (inactive) and 0.0237 (active), respectively. Also, the thallium flux rate (normalised fluorescence) in [4] was 0.00609 (inactive). In [5], the raw Tl+ flux slope (below DMSO = inhibition, above = activation) is 0.0255 (active). Further, in [6], the thallium flux slope is 0.00995 (inactive).
For `CC/S(CC1CC1(Cl)Cl)=N\S(=O)(=O)c1ccc(C)cc1` (stereo not drawn), in assay [1], the normalised thallium flux (F/F0 slope) is 0.0104 (inactive). The normalized thallium flux in assay [2] is 0.00604 (inactive); in assay [3], 0.0348 (inactive). For the same compound, the thallium flux rate (normalised fluorescence) in assay [4] is 0.00744 (inactive). Also, the raw Tl+ flux slope (below DMSO = inhibition, above = activation) in [5] was 0.0213 (inactive). The thallium flux slope in assay [6] is 0.0107 (inactive).
Take `COc1ccc(-c2cn(-c3ccc(OC)cc3)c(=S)[nH]2)cc1`: in assay [1], the normalised thallium flux (F/F0 slope) is 0.00623 (inactive). For the same compound, the normalized thallium flux in assay [2] is 0.0216 (active); in assay [3], 0.0299 (inactive). Further, the thallium flux rate (normalised fluorescence) in assay [4] was 0.0163 (active). Besides, in [6], the thallium flux slope was 0.0135 (active).
On to `COc1ccc(C2/C=C\CN(S(=O)(=O)c3cccs3)CC(=O)N2Cc2ccc(F)cc2)cc1` (stereo not drawn), for which the normalised thallium flux (F/F0 slope) in assay [1] is 0.00741 (inactive). In addition, the normalized thallium flux in assay [2] was 0.00428 (inactive); in assay [3], 0.0313 (inactive). Besides, in [4], the thallium flux rate (normalised fluorescence) is 0.00682 (inactive). Also, the thallium flux slope in assay [6] is 0.00998 (inactive).
Take `N#Cc1nc(COc2ccc(-c3ccccc3)cc2)oc1NCc1cccnc1`: the normalised thallium flux (F/F0 slope) in assay [1] is 0.00789 (inactive). In addition, the normalized thallium flux was 0.00445 (inactive) in assay [2] and 0.029 (inactive) in [3]. Moreover, in assay [4], the thallium flux rate (normalised fluorescence) is 0.00821 (inactive). The raw Tl+ flux slope (below DMSO = inhibition, above = activation) in [5] is 0.0173 (inactive). Besides, the thallium flux slope in assay [6] was 0.01 (inactive).
Turning to `O=C(Cn1cnc2c(nnn2Cc2ccc(F)cc2)c1=O)NCc1ccc2c(c1)OCO2`, the normalised thallium flux (F/F0 slope) in assay [1] is 0.0157 (inactive). The normalized thallium flux is 0.00497 (inactive) in [2] and 0.0238 (active) in [3]. For the same compound, the thallium flux rate (normalised fluorescence) in assay [4] is 0.00772 (inactive). In [5], the raw Tl+ flux slope (below DMSO = inhibition, above = activation) was 0.0137 (inactive). In assay [6], the thallium flux slope was 0.0107 (inactive).
Consider `Cc1ccc(NCc2n[nH]c(=S)n2-c2ccccc2)cc1Cl`, for which, in assay [1], the normalised thallium flux (F/F0 slope) is 0.00768 (inactive). The figures for the normalized thallium flux in assay [2] and in assay [3] were 0.0747 (active) and 0.0302 (inactive), respectively. For the same compound, in assay [4], the thallium flux rate (normalised fluorescence) was 0.00846 (active). Besides, the thallium flux slope in [6] was 0.00946 (inactive).
Regarding `Cc1nn(-c2ccccc2)c2sc(C(=O)N(Cc3ccco3)C(C)C(=O)NC(C)(C)C)cc12` (stereo not drawn), in assay [1], the normalised thallium flux (F/F0 slope) is 0.00786 (inactive). In addition, the normalized thallium flux was 0.00436 (inactive) in assay [2] and 0.0324 (inactive) in [3]. Also, the thallium flux rate (normalised fluorescence) in assay [4] is 0.00693 (inactive). Moreover, the raw Tl+ flux slope (below DMSO = inhibition, above = activation) in assay [5] is 0.0198 (inactive). The thallium flux slope in [6] was 0.0103 (inactive).
`C(=N\n1cnnc1)/c1cccnc1`: the cell count in [7] came out at 581. The inhibition – broadly, the relative decrease from the control value, in per cent – in [7] was 0.9% (inactive); in assay [9], -64.9% (inactive); in assay [11], 1.42% (inactive); in [16], 0.59% (inactive); in [17], -11.4% (inactive); in assay [18] it was -7.31% (inactive). Further, the inhibition of aggregation in assay [8] was 18.4% (inactive). Also, the figures for the nuclei count in [8] and in assay [9] were 76.7% and 115%, respectively. The z-score in [10] (measured here: cell density z-score) was 0.785; in assay [10] (measured here: nuclear c-Myc green intensity z-score), -0.718; in [10] (measured here: nuclear pErk red intensity z-score, stronger effect = higher value), 0.742. Further, the fluorescence slope in assay [12] is -0.457 (inactive); in assay [14], 0.00428 (inactive). For the same compound, in [13], the NADPH fluorescence slope was -0.000114 (inactive). In addition, in assay [15], the compound was called inactive. Also, the normalised thallium flux (F/F0 slope) in [1] is 0.0086 (inactive). The normalized thallium flux in assay [2] is 0.00647 (inactive); in [3] it was 0.0321 (inactive). Moreover, the thallium flux rate (normalised fluorescence) in [4] is 0.0072 (inactive). For the same compound, in assay [5], the raw Tl+ flux slope (below DMSO = inhibition, above = activation) was 0.021 (inactive). Further, the thallium flux slope in [6] is 0.0101 (inactive).

(Values after PubChem BioAssay.)
